Assay results from ChEMBL document CHEMBL3988442, “University of Dundee, Small-Polar-MMV Screening Library” (2021).
Potency and affinity values are given separately.

Biological target: Protein translocase subunit SecA (Escherichia coli (strain K12)) (UniProt P10408)
Assay: Assay to Identify E. coli SecA ATPase Inhibitors
Format: functional
Set-up: scale not given: direction of the effect not stated beside the values
Settings: 30 µM

Chain of Protein translocase subunit SecA (Escherichia coli (strain K12)) (P10408 whole entry): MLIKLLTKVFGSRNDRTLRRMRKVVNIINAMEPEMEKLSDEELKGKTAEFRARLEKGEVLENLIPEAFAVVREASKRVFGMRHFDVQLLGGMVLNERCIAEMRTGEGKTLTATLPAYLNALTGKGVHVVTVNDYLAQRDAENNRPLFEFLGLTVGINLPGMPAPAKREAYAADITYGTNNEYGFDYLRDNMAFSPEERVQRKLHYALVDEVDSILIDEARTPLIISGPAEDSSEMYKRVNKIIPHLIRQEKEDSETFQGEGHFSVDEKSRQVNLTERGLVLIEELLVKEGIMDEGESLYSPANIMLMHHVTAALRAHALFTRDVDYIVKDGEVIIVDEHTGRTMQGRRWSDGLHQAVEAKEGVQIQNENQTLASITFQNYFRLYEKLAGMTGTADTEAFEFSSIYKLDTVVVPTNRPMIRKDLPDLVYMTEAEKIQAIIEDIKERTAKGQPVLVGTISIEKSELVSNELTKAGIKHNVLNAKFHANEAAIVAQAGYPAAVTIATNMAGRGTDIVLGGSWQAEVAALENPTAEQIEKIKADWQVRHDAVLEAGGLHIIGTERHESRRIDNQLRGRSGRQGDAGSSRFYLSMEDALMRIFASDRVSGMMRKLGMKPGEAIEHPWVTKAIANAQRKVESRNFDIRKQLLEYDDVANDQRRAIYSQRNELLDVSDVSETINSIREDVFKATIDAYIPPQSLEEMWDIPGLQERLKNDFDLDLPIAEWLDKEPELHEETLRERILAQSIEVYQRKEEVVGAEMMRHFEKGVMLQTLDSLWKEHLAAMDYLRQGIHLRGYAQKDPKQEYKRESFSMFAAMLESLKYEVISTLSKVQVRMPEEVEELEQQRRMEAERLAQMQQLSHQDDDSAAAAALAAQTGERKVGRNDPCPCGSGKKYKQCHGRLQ

| Compound | Percent Effect [%] |
| --- | --- |
| Cc1nc[nH]c1CN1CCN(C(=O)c2cccs2)[C@H]2CS(=O)(=O)C[C@H]21 | -6.02 |
| Cc1ccc(CCC(=O)N2CCCC(n3cncn3)C2)c(C)c1 (centres undefined) | -4.25 |
| Cc1cc(-c2nn(C)c(Cl)c2CN2CCOCC2CC(=O)O)no1 (centres undefined) | -6.59 |
| CCc1nc(CN2CCCN(C(=O)c3cn[nH]c3CC)CC2)cs1 | 0.744 |
| CCC(=O)N1CCC(Cc2nccnc2Nc2ccccn2)CC1 | -5.27 |
| Cn1cc(NC(=O)N2CCC(NS(C)(=O)=O)CC2)ccc1=O | 1.1 |
| CC(C)CC(=O)N1C[C@@H]2CCN(c3ncccn3)C[C@@H]2C1 | -0.224 |
| CN(Cc1ccc2c(c1)OCCO2)C(=O)Cn1ccccc1=O | -0.175 |
| Cc1ccc(N2CCC3(CCCN(C(=O)c4cccnc4)C3)C2)nn1 (centres undefined) | -10.1 |
| O=C(c1cc[nH]n1)N1CCCC(c2cccc(-n3ccnc3)n2)C1 (centres undefined) | -1.25 |
| COC(=O)C1CCN(C(=O)c2ccc(N(C)S(C)(=O)=O)c(C)c2)CC1 | -3.72 |
| CC(=O)N(Cc1ncc(C)o1)C1CCN(CCCc2cnn(C)c2)C1 (centres undefined) | -1.84 |
| O=C(c1ccc(F)cc1Cl)N1CCC(Nc2cccnn2)CC1 | -3.11 |
| Cc1cc(CNc2cc(Cl)ccc2OCCS(C)(=O)=O)no1 | -0.942 |
| CN1[C@H](Cn2cccn2)C[C@@H]2CN(C(=O)Cc3cccs3)CC[C@@H]21 | -4.49 |
| Cc1cccc(CN2C[C@@H]3COC[C@]3(CNC(=O)c3ccsc3)C2)n1 | -7.55 |
| COc1ccc(C2CC(=O)Nc3c2nc2n3CCCC2)cc1OC (centres undefined) | -2.41 |
| CN(C)CCN1CCC2(CCN(C(=O)c3ccc(F)cc3)CC2)C1=O | -1.6 |
| COc1c(CNC2CCc3cc(F)ccc32)c(C)nn1C (centres undefined) | -0.933 |
| Cc1ccc(NC2CCN(C(=O)c3cc(C(N)=O)cs3)CC2)nn1 | -3.49 |

| Compound | Percent Effect [%] |
| --- | --- |
| COC[C@@H]1CC[C@H]2[C@H](CCN2S(=O)(=O)c2ccc(OC)cc2)O1 | -2.3 |
| NC(=O)CN1CCC(C(=O)N2CCCC(OCc3cccnc3)C2)CC1 (centres undefined) | -5.86 |
| Cc1ccc(F)cc1C(=O)N1C[C@@H](CN2CCOCC2)[C@@H](CO)C1 | -9.2 |
| CC(C)N1CCO[C@H]2CN(C(=O)c3ccc(N(C)C)cc3)C[C@H]21 | -3.12 |
| O=C(c1cc(C2CC2)on1)N1CCCC(n2cncn2)C1 (centres undefined) | -3.26 |
| CC(Cn1cccn1)NC(=O)N1CCN(Cc2cccs2)CC1 (centres undefined) | -1.74 |
| Cc1nc(-c2ccc(C(=O)O)cc2)cc(C2CCN(C(C)C)C2)n1 (centres undefined) | -2.82 |
| O=C(Nc1nnc(C2CC2)s1)NC1CCN(Cc2ccccc2)C1 (centres undefined) | -5.17 |
| Cc1cc(C(=O)NCc2ccnc(N3CCN(C)CC3)c2)c(C)s1 | -2.97 |
| CC(Cn1cccn1)NC(=O)NCc1cccnc1OC1CCCC1 (centres undefined) | -2.7 |
| Cn1ccc(CN2CCC(NC(=O)Cc3ccccc3)CC2)cc1=O | -2.78 |
| CN(C)CC(=O)N1CCC2(CCN(Cc3ccccn3)C2=O)C1 (centres undefined) | -3.33 |
| CC(C)n1ccnc1C1CCN(C(=O)c2ccccc2)CC1 | -5.35 |
| Cc1nccn1-c1cccc(C2CCCN2S(=O)(=O)N(C)C)n1 (centres undefined) | -4.04 |
| O=C(c1ccccn1)N1CCN(c2ccc(-c3cccnc3)nn2)CC1 | -3.31 |
| Cc1ccccc1-c1cc(C(=O)NCCN2CCCS2(=O)=O)[nH]n1 | -1.9 |
| Cc1cc2cc(C(=O)N3CC[C@H](O)[C@]4(CCCO4)C3)ccc2o1 | -4.25 |
| CC(C)n1[nH]c(=O)c2c1NC(=O)CC2c1ccc2ncccc2c1 (centres undefined) | -1.16 |
| O=C(C1CCC1)N1CCn2c(COc3ncccn3)nnc2C1 | -7.65 |
